Bioassay records (PubChem)
Hits are enriched below; roughly 2.8% of the tested compounds scored in any of these assays.
HGIII-sPLA2 inh: Blocks human group III sPLA2 activity | QFRET BODIPY PC-A2 liposome hydrolysis, fluorescence | inhibition, % at 12.2 µM | 0.56% of 370,000 active;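 active means inhibition above mean plus 3 SD of compounds lying within the high and low control bounds, cut at about 19% in these data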
bovine MsrA act: bovine methionine sulfoxide reductase A activation; activation, % at 10.6 µM; AID 602163; 0.3% of 360,000 active; purified bovine MsrA, absorbance read-out; in the data active means activation above about 7.5%
MsrA inhibitor: inhibitors of bovine MsrA; purified bovine MsrA, absorbance read-out; 0.75% of 360,000 active; inhibition, % at 15.5 µM
rCAG binder: molecules binding r(CAG) RNA repeats | r(CAG) RNA repeat, TO-PRO-1 dye displacement fluorescence | inhibition, % at 3 µM | 1.3% of 370,000 active;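 active means inhibition above the plate cutoff, the mean of all test compounds on that plate plus 3 SD, cut at about 35% in these data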;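 further: higher means more dye released from RNA so lower well fluorescence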
MsrA inh confirm: bovine MsrA inhibition, confirmed; shares compounds with MsrA inhibitor; purified bovine MsrA, absorbance read-out; inhibition, % at 15.5 µM; 41% of 2,300 active; AID 651822;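 further: coupled to thioredoxin reductase with NADPH and selenocystamine and DMSO as substrate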
A number is an active result; – = inactive; · = no result given; ! = not confirmed by another sample. Unless noted, no stated cut-off is given here; in the data, active means inhibition above about 4.5%; inactive means the rest.

SMILES	HGIII-sPLA2 inh	bovine MsrA act	MsrA inhibitor	rCAG binder	MsrA inh confirm
N#Cc1c(-n2cccc2/C=N/O)sc2c1CCCC2	–	–	16	–	14
Cc1ccc2[nH]c(=O)c(CN(Cc3cccnc3)Cc3nnnn3CCN3CCOCC3)cc2c1	–	–	5.1	–	–
O=S1(=O)CCC(N=Cc2ccc(-c3ccc(Cl)cc3)o2)C1 (configuration not stated)	–	–	4.8	–	–
CCC(C)N1CC(O)=C(c2nc3ccccc3[nH]2)C1=N (configuration not stated)	–	–	–	–	·
C(=N\Nc1nc2ccccc2[nH]1)/c1ccncc1	–	–	5.0	–	–
COc1ccc(/C=N/Nc2cc(C)nc(N3CCOCC3)n2)cc1OC	–	–	–	–	·
COCCn1c(SCC(=O)c2c(N)n(C3CC3)c(=O)[nH]c2=O)nnc1-c1ccc(Cl)cc1	–	–	6.0	–	–
CN(C)S(=O)(=O)c1ccc2nc(NC(=O)c3cccs3)sc2c1	–	–	6.2	–	5.4
COc1cc(/C=N/Nc2nc3c(c(=O)n(C)c(=O)n3C)n2Cc2ccccc2)ccc1OC(=O)c1ccco1	–	–	5.4	–	–
COC(=O)[C@@H](C)NC(=O)c1ccc2oc(CCc3ccccc3)nc2c1	–	–	–	–	·
COc1cccc(/C=N/NC(=O)c2cc3c(OC)c(OC)ccc3[nH]2)c1OC	–	–	6.3	–	4.6
Cc1nn(-c2ccccn2)c2nc(-c3cccs3)cc(C(=O)N3CCOCC3)c12	–	–	–	–	·
CC(OC(=O)Cc1c[nH]c2ccccc12)C(=O)Nc1ccc(S(N)(=O)=O)cc1 (configuration not stated)	–	–	–	–	·
NC1=NN=C(N2N=C(c3ccco3)CC2(O)C(F)(F)F)n2ncnc2C1 (configuration not stated)	–	–	–	–	·
CN(C)c1ccc(N=C/C=C2\N(C)c3ccccc3C2(C)C)cc1	–	–	5.0	–	–
CC(=O)Nc1c([N+](=O)[O-])cc(C)c(Cl)c1[N+](=O)[O-]	–	–	–	–	·
Cc1ccc(/C=C2\C(=N)N3N=C(CC(=O)N4CCOCC4)SC3=NC2=O)o1	–	–	5.2	–	–
O=C1OC2(c3ccccc31)c1ccccc1-c1ccccc12	–	–	–	–	·
N#Cc1c(NC(=O)CSc2ncccn2)oc(-c2ccccc2)c1-c1ccccc1	–	–	–	–	·
CCOC(=O)CNS(=O)(=O)c1ccc2c3c(cccc13)C(=O)N2CC	–	–	–	–	·
CCOC(=O)c1c(NC(C)=O)sc(C(=O)NC2CCCC2)c1C	–	–	–	–	·
Cc1onc(-c2ccccc2Cl)c1C(=O)Nc1ccccc1	–	–	–	–	·
COc1ccc(N=Nc2c(C)n[nH]c2C)cc1	–	–	–	–	·
COc1ccc(C)cc1S(=O)(=O)N1CCN(Cc2ccccc2)CC1	–	–	–	–	·
COc1ccc(Nc2nc3cc(C)ccc3cc2C#N)cc1	–	–	8.7	–	6.9
SMILES	HGIII-sPLA2 inh	bovine MsrA act	MsrA inhibitor	rCAG binder	MsrA inh confirm
CCS(=O)(=O)NC(=O)C1(C)CCN1C(=O)C1(c2ccc(Cl)cc2)CC1 (configuration not stated)	–	–	–	–	·
COC(=O)CN1C(=O)C2(C(C#N)=C(N)Oc3c2c(C)nn3-c2ccccc2)c2ccccc21 (configuration not stated)	–	–	–	–	·
CNC(=O)C1CC(=O)N/C(=N/N=C(\C)c2cccs2)S1 (configuration not stated)	–	–	6.1	–	4.7
O=C(NN1CCCCC1)c1cccc2ccccc12	–	–	–	–	·
NS(=O)(=O)c1ccc(N/N=C/c2ccc(C(=O)O)cc2)c([N+](=O)[O-])c1	–	–	5.1	–	4.9
Cn1c2c(c(=O)n(C)c1=O)C(c1ccccc1F)C(C#N)=C(N)O2 (configuration not stated)	–	–	–	–	·
CC(C)(Oc1ccc(Cl)cc1)C(=O)Nc1ccc(S(=O)(=O)Nc2ncccn2)cc1	–	–	–	–	·
NC(=O)Cc1nc(-c2ccc([N+](=O)[O-])cc2)cs1	–	–	5.0	–	–
COc1ccc(/C=N/NC(=O)CCN2CCN(c3ccccc3)CC2)c(OC)c1OC	–	–	–	–	·
CCOC(=O)c1c(NC(=O)COC(=O)/C=C/c2ccco2)sc2c1CC(C)(C)NC2(C)C	–	–	8.7	–	14.5
O=C(NNC(=S)NC(=O)c1ccco1)c1ccc(NC(=O)c2ccccc2)cc1	–	–	5.2	–	–
